Screening results from PubChem.
Gal4-VP16 FLuc: inhibits Gal4-VP16 luciferase reporter, ROR gamma counter-screen; Drosophila S2 Gal4-VP16 UAS-luciferase, luminescence, 20 h; Potency, µM (top dose mostly 53.6 µM), for inactives: top-dose activity, negative = inhibition, hits mostly inhibitors; hit rate 3.5% among 310,000;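 also: Gal4-VP16 expression switched on by copper sulfate through the metallothionein promoter; potency is read from the fitted curve at half-maximal effect; nearly all actives have a fitted effect of over 50% in size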
RORgamma inh: ROR gamma (mouse) transcription inhibition; P51450; Drosophila S2 Gal4-RORgamma UAS-luciferase reporter, 20 h; Potency, µM (series often up to 53.6 µM), for inactives: top-dose activity change, negative = inhibition, actives largely listed as inhibitors; hit rate 5.4% among 310,000; also: potency is read from the fitted curve at half-maximal effect; nearly all actives have a fitted effect of over 60% in size
Target sequence (P51450 whole entry, looked up, the tested form may be a part): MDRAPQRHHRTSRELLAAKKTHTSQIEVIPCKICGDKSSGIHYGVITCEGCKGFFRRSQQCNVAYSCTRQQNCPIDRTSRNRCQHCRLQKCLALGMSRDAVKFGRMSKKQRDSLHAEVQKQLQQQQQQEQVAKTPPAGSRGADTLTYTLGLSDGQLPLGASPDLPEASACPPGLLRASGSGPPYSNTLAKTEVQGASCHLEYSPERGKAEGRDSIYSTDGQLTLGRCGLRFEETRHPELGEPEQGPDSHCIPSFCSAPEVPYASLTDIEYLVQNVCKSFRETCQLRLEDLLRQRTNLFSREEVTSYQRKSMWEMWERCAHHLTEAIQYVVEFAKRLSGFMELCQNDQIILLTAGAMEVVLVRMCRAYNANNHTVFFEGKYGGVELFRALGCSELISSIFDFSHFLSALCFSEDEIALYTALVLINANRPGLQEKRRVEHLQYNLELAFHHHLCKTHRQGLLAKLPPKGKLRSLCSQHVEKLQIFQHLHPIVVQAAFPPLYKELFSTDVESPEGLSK
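Stably transfected Drosophila Schneider cells are the test system, with ROR gamma fused to Gal4 and luciferase under UAS control; luminescence is read after 20 hr of 700 uM copper sulfate induction at ambient temperature.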
TDP1 cell noCPT: qHTS for Inhibitors of human tyrosyl-DNA phosphodiesterase 1 (TDP1): qHTS in cells in absence of CPT. hit rate 15% among 420,000. DT40 Tdp1-/- hTDP1 cells, no CPT, ATP luminescence, 48 h. Potency, µM (top dose mostly 46.2 µM), without a hit: at the top dose activity change, negative = growth inhibition, usual class: inhibitors; also: potency is read from the fitted curve at half-maximal effect; nearly all actives have a fitted effect of over 55% in size
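Cells were dispensed at 400 per well, compounds added by pin tool, plates incubated ≥48 hr at 37 °C, then CellTiter-Glo added for 30 min at room temperature before luminescence reading. Line: DT40 Tdp1-/- complemented with hTDP1; camptothecin omitted.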
IL1B secr inh: inflammasome signaling inhibition, IL-1 beta readout; THP-1 LPS/ATP IL-1B secretion, AlphaLISA, 16 h; active compounds read low; activity change, % at 57.5 µM; hit rate 4.7% among 360,000; AID 743279; in the data active = activity change below about -50%; inconclusive = mostly about -30% to -49%
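Secreted IL-1B measured by AlphaLISA bead assay after 16 h compound exposure of THP-1 cells; compounds (final up to 57.5 uM) added 1 h before LPS (250 ng/mL) and ATP (1.25 mM) stimulation; lower signal means less secretion.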
DT40 TDP1 CPT: growth inhibition of DT40 Tdp1-/-;hTDP1 cells with camptothecin (screen for TDP1 inhibitors). chicken DT40 Tdp1-/-;hTDP1 cells + 20 nM CPT, ATP luminescence, 48 h. Potency, µM (top dose mostly 46.2 µM), without a hit: top-dose activity change, negative = growth inhibition, usual class: inhibitors. hit rate 12% among 420,000; also: potency is read from the fitted curve at half-maximal effect; nearly all actives have a fitted effect of over 55% in size
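Chicken DT40 Tdp1-/- cells stably complemented with human TDP1 were seeded at 400 cells/well in medium containing 20 nM camptothecin, exposed to pin-transferred compounds, and grown at 37 °C for at least 48 hr. Viability was read as ATP luminescence.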
LDHA block: inhibitors of human lactate dehydrogenase A | purified LDHA, NADH/diaphorase-resazurin fluorescence; active compounds read low | AID 1347041 | activity change, % (values are at about 110 or 230 µM) | hit rate 0.15% among 480,000 | P00338; in the data active = activity change below about -30%; inconclusive = mostly about -25% to -30%;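 also: plate controls were DMSO wells for no effect and wells without enzyme for full effect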
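LDH5 2 nM; NADH 0.06 mM, pyruvate 0.2 mM; 200 mM Tris pH 7.4, EDTA, Tween-20; 5 min RT. Detection: diaphorase 0.133 mg/mL + resazurin 37 µM, fluorescence ex540/em590 at 0 and 20 min; normalized to enzyme-free and DMSO wells.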
Starred values were filed as active, the others as inactive; ? = inconclusive; / = no result given; [ ] = dose if it differs, or a comment. Shown are actives, neighbours in structure and some others; about 18% of the full set was active somewhere. Unless noted, calls follow the shape of the dose curve; as a rule, active = well fitted curve in the direction sought with a large enough effect; inconclusive = small, poorly fitted or top-dose-only effect, or another doubt; inactive = no such curve, though single readings can be large; an effect the other way counts as inactive or inconclusive. Unless noted, % is scaled to controls: 0 for no effect and ±100 for the full control effect.

SMILES	Gal4-VP16 FLuc	RORgamma inh	TDP1 cell noCPT	IL1B secr inh	DT40 TDP1 CPT	LDHA block
CC(C)NC(=S)N=Nc1c(O)[nH]c2ccc([N+](=O)[O-])cc12	1%	-7%	?	32	?	3
CCN(CCCNC(=O)C1CCC(=O)N1Cc1ccccc1Cl)c1cccc(C)c1 (stereo unspecified)	-3%	?	23µM*	0	16µM*	8
Cc1ccc(C2=C(O)C(=O)N(Cc3ccccn3)C2c2ccccc2)cc1 (stereo unspecified)	/	/	/	/	/	13
Cc1cccc(Cn2cc(/C=C(\C#N)C(N)=O)c3ccccc32)c1	/	/	/	/	/	9
COc1ccc(C)cc1Nc1nc(-c2ccccc2O)nc2ccccc12	-6%	1%	-8%	10	-14%	-17
Cc1ccc(S(=O)(=O)N2CCCCC2CCNC(=O)C(=O)NCCc2ccco2)cc1 (stereo unspecified)	/	/	4.1µM*	7	2.9µM*	-4
O=C1C(c2ccccc2)=C(c2ccccc2)c2ccccc21	/	/	/	/	/	3
Clc1cccc(Nc2ncnc3c2cnn3-c2ccccc2)c1	22µM*	10µM*	?	-11	?	-10
O=C(O)c1ccccc1CSc1nc2ccccc2n1Cc1ccccc1C(=O)O	-12%	5%	1%	8	-6%	-32*
O=C(NCc1ccc(OC(F)(F)F)cc1)c1n[nH]c(=O)c2ccccc12	/	/	/	/	/	3
Cc1cc(C)cc(C(=O)NC(=S)Nc2ccc(Cc3ccncc3)cc2)c1	?	7.9µM*	29µM*	?	?	-9
Cc1cc(C(=O)CSc2nnc(C)n2Cc2ccccc2)c(C)n1Cc1ccc(F)cc1	/	/	/	/	/	-2
Cc1ccc(C(=O)N/N=C\c2sccc2C)cn1	?	?	10%	-16	1%	-9
CCOC(=O)c1c(C)n(-c2ccccc2)c2ccc(OC(=O)c3ccccc3)cc12	/	/	16µM*	/	?	-11
CCOC(=O)CSc1nc(-c2ccc(C)cc2C)cc(-c2ccccc2)c1C#N	/	/	2%	/	4%	-12
CCOC(=O)Nc1nc(-c2ccccc2)c(C(=O)c2ccc(Cl)cc2)s1	-4%	-17%	0.92µM*	36	0.73µM*	-2
CC1CC2(CCCC2)N(C(=O)c2ccccc2)Cc2ccccc21 (stereo unspecified)	3%	38%	?	-16	9.2µM*	3
Cc1no[n+]([O-])c1COc1cccc(/C=C2\N=C(c3ccccc3)OC2=O)c1	-14%	-6%	1%	-15	-8%	-11
CN(C)c1cccc(C(=O)Nc2nc3ccccc3[nH]2)c1	11µM*	5µM*	12µM*	?	?	2
O=C(NNC(=O)c1ccccc1O)c1ccc(Cl)c(S(=O)(=O)N2CCc3ccccc32)c1	/	/	21µM*	97	21µM*	-2
CCOc1ccccc1N1CC(c2nc3ccccc3n2CCCCOc2cc(C)ccc2C)CC1=O (stereo unspecified)	/	/	?	/	26µM*	-8
CC(=C1SC(=S)NC1=O)c1ccccc1	/	/	-2%	4	-10%	-5
COc1ccc(-c2cc(C(=O)N/N=C/c3sccc3C)c3ccccc3n2)c(OC)c1	?	4.5µM*	?	-9	?	-3
CN(C)c1ccc(CN(C(=O)c2ccco2)C2CCS(=O)(=O)C2)cc1 (stereo unspecified)	-16%	35%	-1%	-8	-2%	2
CC(C)(C)c1ccc(C(=O)Nc2nnc(SCC(=O)NCC3CCCO3)s2)cc1 (stereo unspecified)	7.1µM*	?	-29%	21	?	0
SMILES	Gal4-VP16 FLuc	RORgamma inh	TDP1 cell noCPT	IL1B secr inh	DT40 TDP1 CPT	LDHA block
O=C(COC(=O)c1cc(S(=O)(=O)N2CCOCC2)ccc1F)c1ccc[nH]1	3%	2%	-4%	-62*	8%	-12
CCCCOC(=O)c1ccc(NC(=O)c2cc(=O)c3cc(C)ccc3o2)cc1	/	/	/	/	/	-16
Cc1sc(C=O)cc1CN1CCOCC1	/	/	/	/	/	2
COc1ccccc1CNc1nc(NCC2CC2)nc2ccsc12	/	/	21µM*	-83*	10µM*	2
Cc1ccccc1NC(=O)C1(N(C)C(=O)Cc2nc(N)n[nH]2)CCCCC1	/	/	/	/	/	5
CC(C)CN1CCN(c2nc3c(c(=O)[nH]c(=O)n3C)n2CCc2ccccc2)CC1	/	/	/	/	/	2
Cc1ccccc1-n1c(Cn2c(=O)sc3ccccc32)nnc1SCC(=O)N1CCCC1	2%	-1%	-4%	-7	-19%	-3
N#C/C(=C(/O)c1cc2ccccc2o1)c1nc2ccccc2s1	-11%	9%	13µM*	0	?	-3
CCS(=O)(=O)N1CCc2cc(C(=O)Nc3cccc(NC(C)=O)c3)ccc21	/	/	?	/	?	-1
Cc1ccc(C)c(CN2C(=O)c3ccccc3S(=O)c3ccc(C(=O)NCCC4=CCCCC4)cc32)c1 (stereo unspecified)	/	/	16µM*	/	15µM*	-2
O=C(CCCC(=O)NN=Cc1ccccc1Cl)NN=Cc1ccccc1Cl	/	/	16µM*	0	16µM*	-10
COc1ccc(CCN2C(=O)CSC2=Nc2ccc(C)cc2C)cc1OC	-9%	-3%	23µM*	15	23µM*	-2
CCOc1cc(CNCc2ccco2)ccc1O	/	/	/	/	/	5
Cc1ccc(C(NC(=O)Nc2ccccn2)C(Cl)(Cl)Cl)cc1F (stereo unspecified)	-1%	3%	21µM*	56	?	-3
CCOC(=O)[C@@H]1CSCCS(=O)(=O)N1Cc1ccccc1Br	/	/	-24%	39	-29%	-9
Cc1ccc(C(CNC(=O)COc2ccccc2C)N2CCCCCC2)cc1 (stereo unspecified)	/	/	/	/	/	10
CCCCCC(=O)NC(=S)Nc1ccc(N2CCCCC2)c(Cl)c1	7.1µM*	1.6µM*	?	-4	-27%	-3
O=C(CCC1CCCCC1=O)c1ccccc1 (stereo unspecified)	1%	-4%	-1%	-5	-3%	-3
O=c1c2ccccc2ncn1Cc1ncc(-c2ccc(Cl)cc2)o1	/	/	/	/	/	1
Cc1cc(C)cc(-n2ccnc2SCC(=O)Nc2cccc3ccccc23)c1	/	/	18µM*	/	21µM*	-1
CCOc1cc(CNCCCN2CCOCC2)ccc1OCC(=O)Nc1cccc2ccccc12	-15%	-9%	3.7µM*	-5	23µM*	4
Cc1cccc(N2CCN(C(=O)/C=C/c3cccs3)CC2C)c1 (stereo unspecified)	-3%	31%	15µM*	-11	?	1
CC(C)CNC(=O)CCc1ccc(C#N)cc1	/	/	/	/	/	-2
Cc1ccc(OCc2nc3c4c(ncn3n2)-c2ccccc2CC42CCCC2)cc1	-4%	-8%	?	14	-17%	-5
Cc1cc(Cl)ccc1OCC(=O)NCc1ccc(-c2nc3ncccc3o2)cc1	/	/	/	/	/	4
COc1ccccc1C1CCN(C(=O)c2ccc(C(C)(C)C)cc2)CC1	?	57%	16µM*	-92*	?	-2
